From PubChem BioAssay AID1851 (National Center for Advancing Translational Sciences (NCATS), 2009)
Several values for one entry are separate records, joined by “and”; a condition that tells them apart may be missing. Equal entries are not always repeated. Among all 16,000 compounds or so, about 5,100 (32%) were called active. Roughly 25% stayed inconclusive and do not appear here. The list shows a part of the results. A number with no mark means an inactive call. Calls come from the whole dose curve; as a rule, active = well fitted curve in the direction sought with a large enough effect; inconclusive = small, poorly fitted or top-dose-only effect, or effect the other way; inactive = no such curve, though single readings can be large or run the other way.

biological target: Cytochrome P450 3A4 (Homo sapiens) (UniProt P08684); assay: Cytochrome panel assay with activity outcomes; details: recombinant CYP, pro-luciferin dealkylation, luminescence, p450-cyp3a4; series mostly up to 57.1 µM; activity, negative = inhibition: at the top concentration
% is set by controls: 0 for no effect and ±100 for the full control effect.

Sequence of Cytochrome P450 3A4 (Homo sapiens) (P08684 whole entry, looked up): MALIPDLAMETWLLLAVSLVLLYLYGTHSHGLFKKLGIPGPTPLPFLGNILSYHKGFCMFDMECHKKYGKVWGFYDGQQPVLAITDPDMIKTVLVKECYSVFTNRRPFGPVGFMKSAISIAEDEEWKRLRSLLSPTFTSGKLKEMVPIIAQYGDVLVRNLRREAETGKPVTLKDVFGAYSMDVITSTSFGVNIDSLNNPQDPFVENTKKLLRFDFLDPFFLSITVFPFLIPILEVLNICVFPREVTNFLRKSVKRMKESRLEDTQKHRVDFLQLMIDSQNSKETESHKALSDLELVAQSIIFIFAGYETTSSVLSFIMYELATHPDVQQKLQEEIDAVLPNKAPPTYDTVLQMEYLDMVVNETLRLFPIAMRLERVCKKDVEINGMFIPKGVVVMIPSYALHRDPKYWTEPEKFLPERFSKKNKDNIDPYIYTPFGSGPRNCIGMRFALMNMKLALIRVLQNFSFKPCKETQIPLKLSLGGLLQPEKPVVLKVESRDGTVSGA

| SMILES | activity, negative = inhibition | AC50 |
| --- | --- | --- |
| O=C(O)CC[C@@H](NC(=O)c1ccccc1C(=O)O)C(=O)O | 2% | – |
| CCn1c(COc2ccc(C)cc2)nnc1SCc1ccc(C#N)cc1 | – | 2 µM (active) |
| O=C(/C=C/c1ccco1)NC(=S)Nc1ccc(N2CCOCC2)c(Cl)c1 | 12.4% [at 2.29 µM] | – |
| C=C[C@@]1(C)CC(=O)[C@@]2(O)[C@@]3(C)[C@@H](O)CCC(C)(C)[C@@H]3[C@H](OC(=O)CCN(C)C)[C@H](OC(C)=O)[C@@]2(C)O1 | – | 2.51 µM (active) |
| c1cncc(CNc2ncnc3ccc(-c4ccoc4)cc23)c1 | – | 1.58 µM (active) |
| COc1ccc(CNc2ncnc3ccc(-c4ccoc4)cc23)c(OC)c1 | – | 3.16 µM (active) |
| Cc1ccc(NC(=O)CCC(=O)NNC(=O)c2cccs2)c(C)c1 | -1.38% [at 2.29 µM] | – |
| COc1ccc(-n2c(CNC(=O)c3cc(OC)c(OC)c(OC)c3)n[nH]c2=S)cc1 | – | 7.94 µM (active) |
| COc1ccc(OC)c(NC(=O)C(CC(=O)O)NCc2ccco2)c1 (stereo not drawn) | -1.25% | – |
| O=C1CSC(c2ccccn2)N1c1ccc(Cl)c(Cl)c1 (stereo not drawn) | 11% | – |
| Nc1nc(Nc2ccccc2)nc2c1ncn2[C@@H]1O[C@@H](CO)[C@H](O)[C@@H]1O | -3.64% | – |
| c1ccc(-c2nc(N3CCCCCC3)nc(-n3ccnc3)n2)cc1 | – | 0.708 µM (active) |
| CN1CCC(n2[nH]c(-c3ccccc3)c(Cc3ccccc3)c2=O)CC1 | – | 3.98 µM (active) |
| COc1cc(C2C(C#N)=C(N)N(Nc3ccccc3)C3=C2C(=O)CC(C)(C)C3)ccc1OCc1ccccc1 (stereo not drawn) | – | 2.82 µM (active) |
| COCc1c(C(=O)OCC(=O)N2c3ccccc3NC(=O)C2(C)C)oc2ccccc12 | 0.0262% | – |
| COc1cc(OC)cc(C(=O)NC(=S)NCCc2ccccc2)c1 | – | 3.98 µM (active) |
| CCN(CC)CC#CCC(C)(c1ccccc1)c1ccccc1 | -27.1% [at 2.29 µM] | – |
| O=C(NCCc1ccccc1)N1c2ccccc2Sc2ccccc21 | – | 14.1 µM (active) |
| O=C(O)c1cccc(C(=O)O)c1S(=O)Cc1ccccc1 (stereo not drawn) | -7.75% [at 11.4 µM] | – |
| O=C(Nc1ccccc1N1CCN(C(=O)c2ccc(Cl)cc2)CC1)c1cc(Br)ccc1Cl | – | 3.98 µM (active) |
| O=C1/C(=C/c2cccnc2)SC(=S)N1Cc1ccco1 | – | 1 µM (active) |
| COc1cccc(-c2cncnc2NCc2cnc(C)cn2)c1 | – | 1.58 µM (active) |
| COc1ccc(S(=O)(=O)NC2(C(F)(F)F)N=C3SCCN3C2=O)cc1 (stereo not drawn) | -11.2% | – |
| CCC(C)(C(=O)NC1CCCC1)N(C(=O)c1ccccn1)c1ccccc1 (stereo not drawn) | – | 5.01 µM (active) |
| CCN1C(=O)[C@H]2[C@H]3[C@H](O)[C@H](O)C/C(=N/OC[C@@H](O)COCc4ccco4)[C@@H]3CC[C@@H]2C1=O | -23.4% [at 11.4 µM] and -18.4% [at 11.4 µM] | – |
| CCOC(=O)CC(NC(=O)c1ccco1)c1ccc(OC)cc1 (stereo not drawn) | 13.6% | – |
| Nc1nc2c(nc(Br)n2[C@@H]2O[C@H]3COP(=O)(O)O[C@H]3[C@@H]2O)c(=O)[nH]1 | -11.4% | – |

| SMILES | activity, negative = inhibition | AC50 |
| --- | --- | --- |
| COCCn1c(=O)c(CCc2ccccc2)nc2cnc(Oc3ccc(OC)cc3)nc21 | – | 3.16 µM (active) |
| O=C(Nc1nnc(C2CC2)s1)c1cc(S(=O)(=O)N2CCN(c3ccccc3)CC2)ccc1Cl | – | 2 µM (active) |
| CC(C/C=N/NC(=O)COc1cc(Cl)ccc1Cl)c1ccccc1 (stereo not drawn) | – | 14.1 µM (active) |
| Cc1ncc(CO)c(CO)c1O | -2.22% [at 25.6 µM] | – |
| COc1ccc(S(=O)(=O)N2CC3C4C=CC(C4)C3C2)cc1 (stereo not drawn) | – | 14.1 µM (active) |
| O=C(CSc1nnc(CNc2ccc(F)cc2)o1)OC1CCCCC1 | – | 28.2 µM (active) |
| O=C(NCCc1c[nH]c2ccccc12)C1CCN(c2nnc(N3CCCC3=O)s2)CC1 | – | 8.91 µM (active) |
| Cc1[nH]n(-c2ccc(S(=O)(=O)O)cc2)c(=O)c1N=Nc1ccccc1 | 1.46% [at 11.4 µM] | – |
| CC(=C/c1ccccc1)/C=N/n1cnnc1 | – | 12.6 µM (active) |
| CC(C)=C1C(=O)NN(c2ccc(F)c(Cl)c2)C1=O | -12.4% [at 11.4 µM] | – |
| O=[n+]1c2c(n([O-])c3cc(F)c(F)cc31)CCCC2 | 4.83% | – |
| O=C(O)C[C@H](Cc1ccccc1Cl)C(=O)O | -7.24% [at 11.4 µM] | – |
| O=C(c1cc(Br)ccc1O)c1cc(Br)ccc1O | -18.8% [at 11.4 µM] | – |
| CC1(C)SC(=S)N(Cc2ccc3c(c2)OCO3)C1N(O)C(=O)NC1CCCCC1 (stereo not drawn) | – | 1.12 µM (active) |
| Cc1ccc(C(=O)CNc2nc3c(c(=O)[nH]c(=O)n3C)n2Cc2ccccc2)cc1 | – | 5.01 µM (active) |
| NC(=O)CNC(=O)[C@@H]1CC2(CC(c3cccc([N+](=O)[O-])c3)=NO2)CN1C(=O)c1ccccc1 (stereo partly drawn) | 8.44% [at 2.29 µM] | – |
| CC(=O)c1c(O)c(C)c(-c2ccccc2)n(-c2ccccc2)c1=O | -3.08% | – |
| COc1ccc(CCNC(=O)CCN2C(=O)C(C)Oc3ccc(C)cc32)cc1OC (stereo not drawn) | – | 1.78 µM (active) |
| O=C(Nc1cccc2[nH]ncc12)c1ccc(F)cc1 | – | 15.8 µM (active) |
| Cc1ccc(OCC(O)CNC(=O)c2ccccc2C(=O)O)cc1 (stereo not drawn) | – | 28.2 µM (active) |
| COC(=O)N1CCC2(CCN(C(=O)Nc3ccc(OC)cc3)CC2)CC1 | 14.5% | – |
| CCOc1ccc(C(CC(=O)O)NC(=O)COc2ccccc2)cc1 (stereo not drawn) | -1.92% | – |
| Cc1c(Cl)c(S(N)(=O)=O)cc2c1=NC=NS=2(=O)O | -13% [at 11.4 µM] | – |
| Cc1ccc2nc(NC(=O)CSCC(=O)OCC(=O)c3ccc(Br)cc3)sc2c1 | – | 10 µM (active) |
| CCOC(=O)CCCNC(=O)c1cncc(Br)c1 | – | 14.1 µM (active) |
| C=CCNC(=O)c1ccccc1Cl | -16.2% | – |
